From the supplement of paper PMC7411054
Where a name gives a salt, the structure may show the parent alone.

Tests used:
Experiment in all cases: phenotypically active (imaging signature differs from DMSO and reproducible) at any of 0.3-9 uM (binary (1 = active, 0 = inactive)); higher = active
Conditions in all cases: treatment time: 24 h
A549-ACTB-RAB5A = tested on: A549-ACTB-RAB5A
Summary of the method: (§1)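 After 24 h at 0.3, 1, 3 or 9 µM, with four wells per treatment, fifteen gene-edited A549, HepG2 and WPMY1 reporter lines carrying BFP, GFP and RFP/FusionRed were imaged live. Each well's live-cell features were expressed relative to solvent control wells. Deviation required ≥3 of 4 wells past the 95th percentile of control Euclidean distances, and reproducibility a median replicate Pearson correlation over the 95th percentile of non-replicates. Phenotypic activity rested on both.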

A549-CANX-COX4 = tested on: A549-CANX-COX4
Summary of the method: as §1

A549-GM130-SQSTM1 = tested on: A549-GM130-SQSTM1
Summary of the method: as §1

A549-TP53BP1-CLTA = tested on: A549-TP53BP1-CLTA
Summary of the method: as §1

A549-TUBA1B-RELA = tested on: A549-TUBA1B-RELA
Summary of the method: as §1

HepG2-ACTB-RAB5A = tested on: HepG2-ACTB-RAB5A
Summary of the method: as §1

HepG2-CANX-COX4 = tested on: HepG2-CANX-COX4
Summary of the method: as §1

HepG2-GM130-SQSTM1 = tested on: HepG2-GM130-SQSTM1
Summary of the method: as §1

HepG2-TP53BP1-CLTA = tested on: HepG2-TP53BP1-CLTA
Summary of the method: as §1

HepG2-TUBA1B-RELA = tested on: HepG2-TUBA1B-RELA
Summary of the method: as §1

WPMY1-ACTB-RAB5A = tested on: WPMY1-ACTB-RAB5A
Summary of the method: as §1

WPMY1-CANX-COX4 = tested on: WPMY1-CANX-COX4
Summary of the method: as §1

WPMY1-GM130-SQSTM1 = tested on: WPMY1-GM130-SQSTM1
Summary of the method: as §1

WPMY1-TP53BP1-CLTA = tested on: WPMY1-TP53BP1-CLTA
Summary of the method: as §1

WPMY1-TUBA1B-RELA = tested on: WPMY1-TUBA1B-RELA
Summary of the method: as §1

Measured: phenotypically active

Cc1ccc(-c2c(-c3nn(C)c4ncnc(N5CC[C@H](N6CCCCC6)C5)c34)cnn2C)cc1
inactive: A549-ACTB-RAB5A 0 | A549-CANX-COX4 0 | A549-GM130-SQSTM1 0 | A549-TP53BP1-CLTA 0 | A549-TUBA1B-RELA 0 | HepG2-ACTB-RAB5A 0 | HepG2-CANX-COX4 0 | HepG2-GM130-SQSTM1 0 | HepG2-TP53BP1-CLTA 0 | HepG2-TUBA1B-RELA 0 | WPMY1-ACTB-RAB5A 0 | WPMY1-CANX-COX4 0 | WPMY1-GM130-SQSTM1 0 | WPMY1-TP53BP1-CLTA 0 | WPMY1-TUBA1B-RELA 0

COc1ccc(C(=O)Nc2sc3c(c2C(N)=O)CCCC3)cc1OC
inactive: A549-ACTB-RAB5A 0 | A549-CANX-COX4 0 | A549-GM130-SQSTM1 0 | A549-TP53BP1-CLTA 0 | A549-TUBA1B-RELA 0 | HepG2-ACTB-RAB5A 0 | HepG2-CANX-COX4 0 | HepG2-GM130-SQSTM1 0 | HepG2-TP53BP1-CLTA 0 | HepG2-TUBA1B-RELA 0 | WPMY1-ACTB-RAB5A 0 | WPMY1-CANX-COX4 0 | WPMY1-GM130-SQSTM1 0 | WPMY1-TP53BP1-CLTA 0 | WPMY1-TUBA1B-RELA 0

CO[C@H]1C=CO[C@@]2(C)Oc3c(C)c(O)c4c(O)c(c5c(nc6cc(C)ccn65)c4c3C2=O)NC(=O)C(C)=CC=C[C@H](C)[C@H](O)[C@@H](C)[C@@H](O)[C@@H](C)[C@H](OC(C)=O)[C@@H]1C [Rifaximin]
inactive: A549-ACTB-RAB5A 0 | A549-CANX-COX4 0 | A549-GM130-SQSTM1 0 | A549-TP53BP1-CLTA 0 | A549-TUBA1B-RELA 0 | HepG2-ACTB-RAB5A 0 | HepG2-CANX-COX4 0 | HepG2-GM130-SQSTM1 0 | HepG2-TP53BP1-CLTA 0 | HepG2-TUBA1B-RELA 0 | WPMY1-ACTB-RAB5A 0 | WPMY1-CANX-COX4 0 | WPMY1-GM130-SQSTM1 0 | WPMY1-TP53BP1-CLTA 0 | WPMY1-TUBA1B-RELA 0

CC(C)NCC(O)c1ccc(O)c(O)c1 (stereo not given) [Isoproterenol hydrochloride]
inactive: A549-ACTB-RAB5A 0 | A549-CANX-COX4 0 | A549-GM130-SQSTM1 0 | A549-TP53BP1-CLTA 0 | A549-TUBA1B-RELA 0 | HepG2-ACTB-RAB5A 0 | HepG2-CANX-COX4 0 | HepG2-GM130-SQSTM1 0 | HepG2-TP53BP1-CLTA 0 | HepG2-TUBA1B-RELA 0 | WPMY1-ACTB-RAB5A 0 | WPMY1-CANX-COX4 0 | WPMY1-GM130-SQSTM1 0 | WPMY1-TP53BP1-CLTA 0 | WPMY1-TUBA1B-RELA 0

N[C@@H](Cc1ccc(O)c(O)c1)C(=O)O [levodopa]
inactive: A549-ACTB-RAB5A 0 | A549-CANX-COX4 0 | A549-GM130-SQSTM1 0 | A549-TP53BP1-CLTA 0 | A549-TUBA1B-RELA 0 | HepG2-ACTB-RAB5A 0 | HepG2-CANX-COX4 0 | HepG2-GM130-SQSTM1 0 | HepG2-TP53BP1-CLTA 0 | HepG2-TUBA1B-RELA 0 | WPMY1-ACTB-RAB5A 0 | WPMY1-CANX-COX4 0 | WPMY1-GM130-SQSTM1 0 | WPMY1-TP53BP1-CLTA 0 | WPMY1-TUBA1B-RELA 0

COc1ccc(CN(CCN(C)C)c2ccccn2)cc1 [mepyramine]
inactive: A549-ACTB-RAB5A 0 | A549-CANX-COX4 0 | A549-GM130-SQSTM1 0 | A549-TP53BP1-CLTA 0 | A549-TUBA1B-RELA 0 | HepG2-ACTB-RAB5A 0 | HepG2-CANX-COX4 0 | HepG2-GM130-SQSTM1 0 | HepG2-TP53BP1-CLTA 0 | HepG2-TUBA1B-RELA 0 | WPMY1-ACTB-RAB5A 0 | WPMY1-CANX-COX4 0 | WPMY1-GM130-SQSTM1 0 | WPMY1-TP53BP1-CLTA 0 | WPMY1-TUBA1B-RELA 0

C#C[C@]1(O)CC[C@H]2[C@@H]3CCc4cc(OC5CCCC5)ccc4[C@H]3CC[C@@]21C [quinestrol]
inactive: A549-ACTB-RAB5A 0 | A549-CANX-COX4 0 | A549-GM130-SQSTM1 0 | A549-TP53BP1-CLTA 0 | A549-TUBA1B-RELA 0 | HepG2-ACTB-RAB5A 0 | HepG2-CANX-COX4 0 | HepG2-GM130-SQSTM1 0 | HepG2-TP53BP1-CLTA 0 | HepG2-TUBA1B-RELA 0 | WPMY1-ACTB-RAB5A 0 | WPMY1-CANX-COX4 0 | WPMY1-GM130-SQSTM1 0 | WPMY1-TP53BP1-CLTA 0 | WPMY1-TUBA1B-RELA 0

NCCNS(=O)(=O)c1ccc(Cl)c2ccncc12 [CKI 7 dihydrochloride]
inactive: A549-ACTB-RAB5A 0 | A549-CANX-COX4 0 | A549-GM130-SQSTM1 0 | A549-TP53BP1-CLTA 0 | A549-TUBA1B-RELA 0 | HepG2-ACTB-RAB5A 0 | HepG2-CANX-COX4 0 | HepG2-GM130-SQSTM1 0 | HepG2-TP53BP1-CLTA 0 | HepG2-TUBA1B-RELA 0 | WPMY1-ACTB-RAB5A 0 | WPMY1-CANX-COX4 0 | WPMY1-GM130-SQSTM1 0 | WPMY1-TP53BP1-CLTA 0 | WPMY1-TUBA1B-RELA 0

CNS(=O)(=O)CCc1ccc2[nH]cc(C3CCN(C)CC3)c2c1 [naratriptan]
inactive: A549-ACTB-RAB5A 0 | A549-CANX-COX4 0 | A549-GM130-SQSTM1 0 | A549-TP53BP1-CLTA 0 | A549-TUBA1B-RELA 0 | HepG2-ACTB-RAB5A 0 | HepG2-CANX-COX4 0 | HepG2-GM130-SQSTM1 0 | HepG2-TP53BP1-CLTA 0 | HepG2-TUBA1B-RELA 0 | WPMY1-ACTB-RAB5A 0 | WPMY1-CANX-COX4 0 | WPMY1-GM130-SQSTM1 0 | WPMY1-TP53BP1-CLTA 0 | WPMY1-TUBA1B-RELA 0

Cc1n[nH]c(=O)[nH]c1=O [Azathymine, 6]
inactive: A549-ACTB-RAB5A 0 | A549-CANX-COX4 0 | A549-GM130-SQSTM1 0 | A549-TP53BP1-CLTA 0 | A549-TUBA1B-RELA 0 | HepG2-ACTB-RAB5A 0 | HepG2-CANX-COX4 0 | HepG2-GM130-SQSTM1 0 | HepG2-TP53BP1-CLTA 0 | HepG2-TUBA1B-RELA 0 | WPMY1-ACTB-RAB5A 0 | WPMY1-CANX-COX4 0 | WPMY1-GM130-SQSTM1 0 | WPMY1-TP53BP1-CLTA 0 | WPMY1-TUBA1B-RELA 0

CN(CCOc1ccc(C[C@H](Nc2ccccc2C(=O)c2ccccc2)C(=O)O)cc1)c1ccccn1 [GW 1929 hydrochloride]
inactive: A549-ACTB-RAB5A 0 | A549-CANX-COX4 0 | A549-GM130-SQSTM1 0 | A549-TP53BP1-CLTA 0 | A549-TUBA1B-RELA 0 | HepG2-ACTB-RAB5A 0 | HepG2-CANX-COX4 0 | HepG2-GM130-SQSTM1 0 | HepG2-TP53BP1-CLTA 0 | HepG2-TUBA1B-RELA 0 | WPMY1-ACTB-RAB5A 0 | WPMY1-CANX-COX4 0 | WPMY1-GM130-SQSTM1 0 | WPMY1-TP53BP1-CLTA 0 | WPMY1-TUBA1B-RELA 0

C#C[C@]1(O)CC[C@H]2[C@@H]3CCC4=CC(=NO)CC[C@@H]4[C@H]3CC[C@@]21CC [norelgestromin]
inactive: A549-ACTB-RAB5A 0 | A549-CANX-COX4 0 | A549-GM130-SQSTM1 0 | A549-TP53BP1-CLTA 0 | A549-TUBA1B-RELA 0 | HepG2-ACTB-RAB5A 0 | HepG2-CANX-COX4 0 | HepG2-GM130-SQSTM1 0 | HepG2-TP53BP1-CLTA 0 | HepG2-TUBA1B-RELA 0 | WPMY1-ACTB-RAB5A 0 | WPMY1-CANX-COX4 0 | WPMY1-GM130-SQSTM1 0 | WPMY1-TP53BP1-CLTA 0 | WPMY1-TUBA1B-RELA 0

COc1ncc2cc(C(=O)Nc3cc(C(=O)NCc4cccc(Cl)c4)ccc3Cl)c(=O)[nH]c2n1
inactive: A549-ACTB-RAB5A 0 | A549-CANX-COX4 0 | A549-GM130-SQSTM1 0 | A549-TP53BP1-CLTA 0 | A549-TUBA1B-RELA 0 | HepG2-ACTB-RAB5A 0 | HepG2-CANX-COX4 0 | HepG2-GM130-SQSTM1 0 | HepG2-TP53BP1-CLTA 0 | HepG2-TUBA1B-RELA 0 | WPMY1-ACTB-RAB5A 0 | WPMY1-CANX-COX4 0 | WPMY1-GM130-SQSTM1 0 | WPMY1-TP53BP1-CLTA 0 | WPMY1-TUBA1B-RELA 0

Cc1nc2c(O)cccc2c(=O)[nH]1
inactive: A549-ACTB-RAB5A 0 | A549-CANX-COX4 0 | A549-GM130-SQSTM1 0 | A549-TP53BP1-CLTA 0 | A549-TUBA1B-RELA 0 | HepG2-ACTB-RAB5A 0 | HepG2-CANX-COX4 0 | HepG2-GM130-SQSTM1 0 | HepG2-TP53BP1-CLTA 0 | HepG2-TUBA1B-RELA 0 | WPMY1-ACTB-RAB5A 0 | WPMY1-CANX-COX4 0 | WPMY1-GM130-SQSTM1 0 | WPMY1-TP53BP1-CLTA 0 | WPMY1-TUBA1B-RELA 0
